Measured values published in PubChem BioAssay (NCI).
Compounds without any hit were thinned out: in the full panel of roughly 79,000, 15% have a hit. Calls of active or inactive are those of the source. No stated cut-off is given here; in the data, active means growth inhibition above about 70%; inactive means the rest. Where a SMILES comes first, the peptide text is derived from it. The star is where a group is joined. Myristoyl = CCCCCCCCCCCCCC(=O)*

Assays:
[1] = NCI Yeast Anticancer Drug Screen. Data for the rad50 strain (AID 155);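 further: 0% = growth of vehicle-only cultures of the same strain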; settings: S. cerevisiae rad50 strain growth inhibition; at 50.0 µM; hits give high values
Summary of the method: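 Yeast carrying a defined DNA repair defect were exposed to test compounds, and growth was compared with vehicle-treated controls to give percent inhibition.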

[2] = NCI Yeast Anticancer Drug Screen. Data for the mec2-1 strain (AID 157); settings: S. cerevisiae mec2-1 strain, at 50.0 µM, hits give high values
Summary of the method: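 mec2-1 yeast strain, carrying an alteration in DNA damage repair or cell cycle control, was exposed to compounds; growth inhibition was measured relative to vehicle-treated controls.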

[3] = NCI Yeast Anticancer Drug Screen. Data for the sgs1 mgt1 strain (AID 161);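 further: 0% = growth of cultures given vehicle only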; settings: S. cerevisiae sgs1 mgt1 strain, at 50.0 µM, hits give high values
Summary of the method: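 Yeast cells carrying a defined DNA-repair defect were exposed to test compounds. Growth inhibition was measured relative to vehicle-treated controls.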

[4] = NCI Yeast Anticancer Drug Screen. Data for the cln2 rad14 strain (AID 165);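 further: 0% = growth equal to vehicle treated cultures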; settings: S. cerevisiae cln2 rad14 strain, at 50.0 µM, hits give high values
Summary of the method: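 Yeast carrying cln2 and rad14 alterations (cell cycle control and DNA damage repair) were exposed to compounds. Growth inhibition was measured against vehicle-treated controls.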

[5] = NCI Yeast Anticancer Drug Screen. Data for the bub3 strain (AID 167); settings: S. cerevisiae bub3 mutant strain, at 50.0 µM, hits give high values
Summary of the method: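 Compounds were applied to a genetically altered yeast strain carrying a cell-cycle control defect. Growth inhibition was scored against vehicle-treated controls.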

[6] = NCI Yeast Anticancer Drug Screen. Data for the mlh1 rad18 strain (AID 175); settings: S. cerevisiae mlh1 rad18 strain growth inhibition; at 50.0 µM; hits give high values
Summary of the method: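 Growth inhibition of the yeast strain was measured after compound exposure and expressed relative to vehicle-treated controls. The strain carries defined defects in DNA damage repair.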

Measured: growth inhibition

CC(=O)CC(=O)NCc1cccc(C)n1
inactive: [1] 38.1% | [2] 24.6% | [3] 28.6% | [4] -8.15% | [5] 20.9% | [6] 24.1%

CCOc1ccc(NC(=O)C2=C(C)NC(C)=C(C(=O)Nc3ccc(OCC)cc3)C2c2ccccc2)cc1
inactive: [1] -22.9% | [2] -7.4% | [3] -20.9% | [4] -17.1% | [5] -16.2% | [6] -18.2%

CC(C)CC(C)(O)C#CC(C)(O)CC(C)C (stereo not given)
inactive: [1] -1.8% | [2] -25.4% | [3] -12.7% | [4] -31.4% | [5] 4.55% | [6] -22.2%

Cn1nc(Br)c(=O)n(C)c1=O
inactive: [1] -17.9% | [2] -11.1% | [3] -14.8% | [4] -3.15% | [5] 1.7% | [6] -10.4%

CCc1cccc(C(C)C)c1NC(=O)C(=O)C(CC(=O)Nc1ccc(Cl)c(Cl)c1)C(=O)OC (stereo not given)
inactive: [1] -1.85% | [2] 3.6% | [3] -2.65% | [4] 15.8% | [5] 14.8% | [6] 7.7%

O=C1c2ccccc2-c2ccc3c4ccc5c6c(ccc(c7ccc1c2c73)c64)C(=O)c1ccccc1-5
inactive: [1] 53.2% | [2] 23.4% | [3] 36.8% | [4] 30.6% | [5] 15.2% | [6] 37.5%

CC(C)OCCCN(Cn1c(=S)sc2ccccc21)Cn1c(=S)sc2ccccc21
inactive: [1] 66.8% | [2] 54.6% | [4] 42.8% | [5] 39.2% | [6] 55.6%
active: [3] 85.9%

CC(C)(C)OC(=O)C(C1NC(C(=O)O)C(C)(C)S1)N1C(=O)c2ccccc2C1=O (stereo not given)
inactive: [1] -29.8% | [2] -43% | [3] -53.7% | [4] -42.1% | [5] -56.4% | [6] -17.4%

CC(C)/C(=N\N=C(\c1ccccc1)C(C)C)c1ccccc1
inactive: [1] -2.6% | [2] 25.5% | [3] 3% | [4] -7.7% | [5] 16.3% | [6] 18.1%

O=C(N/N=C/c1ccc(Cl)cc1Cl)c1ccccc1
inactive: [1] -13.8% | [2] -1.65% | [3] -2.95% | [4] -5.1% | [5] -8.65% | [6] -3.9%

CC(=O)c1cccc(N)c1
inactive: [1] -26.9% | [2] -5.75% | [3] -20.4% | [4] -23.3% | [5] -15.8% | [6] 3.1%

COc1ccc(/C=C2\N=C(c3cc(OC)c(OC)c(OC)c3)OC2=O)cc1
inactive: [1] 20.2% | [2] 13.1% | [3] 18.6% | [4] 24.6% | [5] 22.1% | [6] 7.5%

CC(=O)OCC1OC(n2c(Br)nc3c(N)ncnc32)C2OC(C)(C)OC12 (stereo not given)
inactive: [1] 14.3% | [2] 6.2% | [3] 16.4% | [4] -2.7% | [5] 1.3% | [6] -6.55%

CCC(C)C(N)C(=O)N1CCCC1C(=O)O (stereo not drawn) (H-Ile-Pro-OH; configuration not given here)
inactive: [1] -23.1% | [2] -4.65% | [3] -1.15% | [4] -25.9% | [5] -2.45% | [6] -3.15%

CC(=O)NC(Cc1c[nH]c2ccccc12)C(=O)Oc1ccc([N+](=O)[O-])cc1 (stereo not given)
inactive: [1] -9.2% | [2] 23.1% | [3] 24.6% | [4] 13.1% | [5] 9.3% | [6] 17.6%

O=c1[nH]c2cccnc2c(=O)n1O
inactive: [1] -6.5% | [2] -8.7% | [3] -7.35% | [4] -39.8% | [5] 12.2% | [6] -5.5%

O=C(CCc1ccc(O)c(O)c1)OCCc1ccccc1
active: [1] 89.2% | [2] 89.8% | [3] 90.9% | [4] 88% | [5] 87.5% | [6] 89.2%

CC1(C(=O)O)CCCC1C(CCC(=O)O)C(=O)O (stereo not given)
inactive: [1] -13.8% | [2] 15.1% | [3] 0.55% | [4] -19.6% | [5] -6.9% | [6] -35.1%

CCCCCCCCCCCCCCCCCCC1=CC(=O)c2ccccc2C1=O
inactive: [1] 16.1% | [2] 3% | [3] 25.6% | [4] 31% | [5] 8.4% | [6] 14.9%

Nc1ccc(S(=O)(=O)O)cc1[N+](=O)[O-]
inactive: [1] 4.4% | [2] 3.8% | [3] -3.75% | [4] 1% | [5] 5.8% | [6] 12.6%

CCCCCCCCCCCCCC(=O)NCC(=O)NC(C)C(=O)NC(CCCNC(=N)N)C(=O)NC(C)C(=O)NC(CO)C(=O)NC(C(=O)NC(CC(C)C)C(=O)NC(CO)C(=O)NCC(=O)NCC(=O)NC(CCC(=O)O)C(=O)NC(CC(C)C)C(=O)NC(CC(=O)O)C(=O)NC(CCCNC(=N)N)C(=O)NC(Cc1c[nH]c2ccccc12)C(=O)NC(Cc1ccc(O)cc1)C(N)=O)C(C)C (stereo not given) (Myristoyl-GARASVLSGGELDRWY-NH2; configuration not given here)
inactive: [1] -4% | [2] -6.9% | [3] -12.7% | [4] 8.8% | [5] -40.4% | [6] -6.5%

[N-]=[N+]=Nc1cc(=O)n(-c2ccccc2)c(=O)n1-c1ccccc1
inactive: [1] 9.5% | [2] 8.75% | [3] 13.3% | [4] 21.6% | [5] 10.3% | [6] 32.2%

O=C(NCc1ccccc1)C1C2C=CC(C2)C1C(=O)NCc1ccccc1 (stereo not given)
inactive: [1] -6.65% | [2] -10.8% | [3] 30.4% | [4] -6.3% | [5] 18.1% | [6] 5.85%

[Cu+2].[Cu+2].c1ccc2c(c1)-c1nc-2nc2[n-]c(nc3nc(nc4[n-]c(n1)c1ccccc41)-c1ccccc1-3)c1cc3c4nc5nc(nc6[n-]c(nc7nc(nc([n-]4)c3cc21)-c1ccccc1-7)c1ccccc61)-c1ccccc1-5
inactive: [1] -1.75% | [2] -9.45% | [3] 11.1% | [4] -40.3% | [5] -11.1% | [6] 11.3%

Cn1c(=O)c(-c2ccccc2)cc2ccccc21
inactive: [1] -9.9% | [2] -12.9% | [3] -3.85% | [4] -1.95% | [5] -1.15% | [6] -16.6%

SCc1ccc(CS)s1
inactive: [1] 4.65% | [2] -1.75% | [3] -1.65% | [4] 17.8% | [5] 23.2% | [6] -4.3%

CCOC(CO)OCC
inactive: [1] 28.9% | [2] -0.25% | [3] -3.4% | [4] 8.95% | [5] 13.6% | [6] -8%

C[n+]1cc(-c2ccccc2)cc2ccccc21
inactive: [1] -1.4% | [2] 17.9% | [3] -0.3% | [4] -17.6% | [5] 4.5% | [6] -14.5%

O=C1CC(O)(c2ccccc2)C(c2ccccc2)=C1c1ccccc1 (stereo not given)
inactive: [1] 29.8% | [2] 21.4% | [3] 14.3% | [4] 32.7% | [5] -2.15% | [6] 36.8%

CSC(=S)S(=O)(=O)C12CC3CC(CC(C3)C1)C2
active: [1] 90.5% | [2] 93.2% | [3] 89.5% | [4] 90% | [5] 86.5% | [6] 92.6%

CCOC(=O)C(=CNc1ccc(N(CC)CC)cc1)C(=O)OCC
inactive: [1] -12.7% | [2] -7.85% | [3] -8% | [4] 47.6% | [5] 8.3% | [6] 0.35%

OCC1(F)CC1(c1ccccc1)c1ccccc1 (stereo not given)
inactive: [1] 0.45% | [2] -2.85% | [3] 7.45% | [4] 12.7% | [5] -13.4% | [6] -22.6%

NS(=O)(=O)c1ccc(N2C(=O)C(=O)N(c3ccccc3)C2=S)cc1
inactive: [1] -15.8% | [2] -11.9% | [3] -16.2% | [4] -39.4% | [5] -3.75% | [6] -20.5%

CCC(=O)c1ccccc1C#N
inactive: [1] 8.5% | [2] -3.25% | [3] 1.6% | [4] -4.3% | [5] 0.1% | [6] -1.45%

CCNC1CC(C(C)(C)NCC)CC=C1C (stereo not given)
inactive: [1] -31.4% | [2] -25.2% | [3] -38.7% | [4] -15.4% | [5] -46.9% | [6] -55.2%
